In one assay the test system is MCC-13. Nature of the assay: qHTS assay to identify novel small-molecules to repurpose for Merkel cell carcinoma treatment (AID 1296009). Also: nearly all actives have a fitted effect of over 60% in size. The conditions noted are these: MCC and control cell lines, CellTiter-Glo viability, 72 h; series mostly up to 46 µM. The procedure, abridged: (§1)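 72 hr, 37 degree celsius; NPC 8-pt / MIPE 11-pt dose response; compound pinned in DMSO; CellTiter-Glo, 10 min RT, luminescence; normalized to no-cell and DMSO controls.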
(qHTS replaces the single test concentration by a dilution series.)

In another assay the test system is MCC-26. The description is as above. Particulars: MCC and control cell lines, CellTiter-Glo viability, 72 h; series mostly up to 46 µM. The procedure, abridged: as §1
In general terms: In ATP-based viability assays light output follows the ATP content of the culture.

A further assay concerns MKL-1. Described as above. The conditions noted are these: MCC and control cell lines, CellTiter-Glo viability, 72 h; series mostly up to 46 µM. An outline of the steps: as §1
A further assay deals with MKL-2. The assay is described as above. Particulars: MCC and control cell lines, CellTiter-Glo viability, 72 h; series mostly up to 46 µM. The procedure, abridged:
as §1

A further assay deals with NIH3T3. The assay is described as above. The conditions noted are these: MCC and control cell lines, CellTiter-Glo viability, 72 h; at 44.8 µM (top of the series) unless noted. The procedure, abridged:
as §1

The next assay deals with UISO. The description is as above. Particulars: MCC and control cell lines, CellTiter-Glo viability, 72 h; series mostly up to 46 µM. The procedure, abridged: as §1
For the next assay, the system named is WaGa. The assay is described as above. The conditions noted are these: MCC and control cell lines, CellTiter-Glo viability, 72 h; series mostly up to 46 µM. An outline of the steps: as §1
Another assay concerns C33A. Nature of the assay: Primary qHTS to identify gynecologic anti-cancer compounds using libraries of approved drugs and bioactive compounds (AID 1345084). Also: nearly all actives have a fitted effect of over 55% in size. The conditions noted are these: Gynecologic cancer cell panel viability, ATPlite luminescence, 48 h; series mostly up to 57.5 µM. An outline of the steps: (§2)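 Cytotoxicity screen measuring ATP content by luciferase luminescence. Each compound is applied at five concentrations for 48 h at 37 C with 5% CO2.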

A further assay has as its system CAOV3. The description is as above. Particulars: Gynecologic cancer cell panel viability, ATPlite luminescence, 48 h; series mostly up to 57.5 µM. The procedure, abridged:
as §2

The test system of a further assay is CASKI. The description is as above. Particulars: Gynecologic cancer cell panel viability, ATPlite luminescence, 48 h; series mostly up to 57.5 µM. The procedure, abridged:
as §2

A further assay relates to Es-2. Described as above. Particulars: Gynecologic cancer cell panel viability, ATPlite luminescence, 48 h; series mostly up to 57.5 µM. The procedure, abridged: as §2
The next assay has as its system HeLa. The description is as above. The conditions noted are these: Gynecologic cancer cell panel viability, ATPlite luminescence, 48 h; series mostly up to 57.5 µM. An outline of the steps: as §2
The test system of another assay is Hek293T. The assay is described as above. Particulars: Gynecologic cancer cell panel viability, ATPlite luminescence, 48 h, control line for the selectivity index; series mostly up to 57.5 µM. An outline of the steps: as §2
For a further assay, the system named is JEG-3. The description is as above. Particulars: Gynecologic cancer cell panel viability, ATPlite luminescence, 48 h; series mostly up to 57.5 µM. The procedure, abridged:
as §2

The next assay deals with OV90. Described as above. The conditions noted are these: Gynecologic cancer cell panel viability, ATPlite luminescence, 48 h; series mostly up to 57.5 µM. The procedure, abridged: as §2
Another assay relates to PA-1. The description is as above. The conditions noted are these: Gynecologic cancer cell panel viability, ATPlite luminescence, 48 h; series mostly up to 57.5 µM. The procedure, abridged: as §2
In another assay the test system is SKOV3. The assay is described as above. The conditions noted are these: Gynecologic cancer cell panel viability, ATPlite luminescence, 48 h; series mostly up to 57.5 µM. An outline of the steps:
as §2

The test system of the next assay is Tov-21-G. The description is as above. The conditions noted are these: Gynecologic cancer cell panel viability, ATPlite luminescence, 48 h; series mostly up to 57.5 µM. The procedure, abridged:
as §2

In another assay the test system is Tov112D. Described as above. The conditions noted are these: Gynecologic cancer cell panel viability, ATPlite luminescence, 48 h; series mostly up to 57.5 µM. The procedure, abridged: as §2
Assay [1] can be described thus: Drug repurposing screens with cells derived from glioblastoma tumor samples (AID 1345199). Also: nearly all actives have a fitted effect of over 40% in size. Also: potency is read from the fitted curve at half-maximal effect. The conditions noted are these: GBM patient neurospheres viability, ATP luminescence, 48 h. The procedure, abridged:
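Four patient lines of CD133+ GBM neurospheres were screened at several concentrations; hits were retested in those lines plus three slower-growing GBM lines, using 48-hour treatment and ATP-based viability.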

[2] abbreviates: at 45.9 µM (top of the series), tumour line B.
Setting [3] is: at 45.9 µM (top of the series), tumour line D.
[4] abbreviates: at 46 µM (top of the series), tumour line A.

Several values for one entry are separate records, joined by “and”; a condition that tells them apart may be missing. Equal entries are not always repeated. Inconclusive results are not listed. A number with no mark means an inactive call. Activity calls are given as the source filed them. Calls follow the shape of the dose curve; as a rule, active = well fitted curve in the direction sought with a large enough effect; inconclusive = small, poorly fitted or top-dose-only effect, or another doubt; inactive = no such curve, though single readings can be large; an effect the other way counts as inactive or inconclusive.

This note sets out measurements from PubChem BioAssay (NCATS).
% is scaled to controls: 0 for no effect and ±100 for the full control effect.

Regarding `CN1C(=O)NC(=O)C(C)(C2=CCCCC2)C1=O` (stereo not given), the outcome in the assay with MCC-13, with NIH3T3, in the assay with CAOV3, in the assay with CASKI, in the assay on Hek293T and with JEG-3 was inactive. Also, the result in the assay with SKOV3 was inactive. Moreover, the Potency entry with MCC-26, in the assay on MKL-1, in the assay with MKL-2, in the assay with UISO, with WaGa and in the assay on C33A was “inactive” each time. In addition, the Potency result in the assay on Es-2, in the assay on HeLa, with OV90, with PA-1, with Tov-21-G and with Tov112D was “inactive” in each case. The activity, negative = cell killing in assay [1] (setting [2]) was 16.4% and -21.6%; in [1] (setting [3]), 3.59% and 4.39%; in assay [1] (setting [4]), 3.99%.
In the case of `C=CCC1(C(C)CC)C(=O)NC(=O)NC1=O` (stereo not given), the outcome in the assay with MCC-13, in the assay on NIH3T3, in the assay with CAOV3, with CASKI, in the assay on Hek293T and in the assay on JEG-3 was inactive. Further, the outcome in the assay on SKOV3 was inactive. Also, the Potency entry in the assay with MCC-26, in the assay on MKL-1, in the assay on MKL-2, with UISO, in the assay with WaGa and in the assay on C33A was “inactive” throughout. The Potency result with Es-2, in the assay with HeLa, in the assay on OV90, in the assay with PA-1, in the assay on Tov-21-G and in the assay on Tov112D was “inactive” each time.
Consider `O=C1OC(c2ccc(O)c(S(=O)(=O)O)c2)(c2ccc(O)c(S(=O)(=O)O)c2)c2c(Br)c(Br)c(Br)c(Br)c21`, for which the compound was classed as inactive in the assay on MCC-13, in the assay on NIH3T3, in the assay on CAOV3, with CASKI, in the assay on Hek293T and in the assay with JEG-3. In the assay on SKOV3, the outcome was inactive. For the same compound, the Potency entry with MCC-26, in the assay on MKL-1, in the assay with MKL-2, with UISO, in the assay on WaGa and in the assay with C33A was “inactive” each time. In addition, the Potency entry in the assay with Es-2, with HeLa, in the assay on OV90, with PA-1, with Tov-21-G and with Tov112D was “inactive” throughout. Further, the activity, negative = cell killing is -1.68% in assay [1] (setting [2]), 0.706% in [1] (setting [3]) and -10.6% in [1] (setting [4]).
Take `Clc1ccc(C(c2ccc(Cl)cc2)C(Cl)(Cl)Cl)cc1`: the result in the assay on MCC-13, in the assay with CAOV3, with CASKI, in the assay with Hek293T, with JEG-3 and in the assay with SKOV3 was inactive. Also, the Potency result in the assay with MCC-26, in the assay with MKL-1, in the assay on MKL-2, with UISO, in the assay on WaGa and in the assay with C33A was “inactive” in each case. For the same compound, the Potency result in the assay with Es-2, in the assay on HeLa, in the assay with OV90, with PA-1, in the assay on Tov-21-G and with Tov112D was “inactive” in each case. In addition, in assay [1] (tumour line A), the Potency was 11.2 µM (active).
Regarding `CC(NC(C)(C)C)C(=O)c1cccc(Cl)c1` (stereo not given), the compound was called inactive in the assay with MCC-13, in the assay with NIH3T3, with CAOV3, in the assay on CASKI, in the assay with Hek293T and in the assay on JEG-3. In addition, in the assay on SKOV3, the outcome was inactive. For the same compound, the Potency entry in the assay on MCC-26, in the assay on MKL-1, with MKL-2, with UISO, in the assay with WaGa and in the assay on C33A was “inactive” each time. Besides, the Potency result in the assay on Es-2, with HeLa, in the assay on OV90, with PA-1, in the assay on Tov-21-G and in the assay on Tov112D was “inactive” each time. Moreover, the activity, negative = cell killing in assay [1] (setting [2]) was -9.74%; in [1] (setting [3]), 3.9%.
Turning to `COc1cccc([C@@]2(O)CCCC[C@@H]2CN(C)C)c1`, the outcome with MCC-13, in the assay with NIH3T3, with CAOV3, with CASKI, in the assay on Hek293T and with JEG-3 was inactive. The call in the assay on SKOV3 was inactive. Moreover, the Potency entry with MCC-26, in the assay on MKL-1, in the assay with MKL-2, in the assay on UISO, with WaGa and in the assay on C33A was “inactive” each time. Moreover, the Potency result in the assay on Es-2, in the assay on HeLa, with OV90, in the assay with PA-1, in the assay with Tov-21-G and with Tov112D was “inactive” throughout. Also, the activity, negative = cell killing in assay [1] (setting [2]) was -5.81%; in [1] (setting [3]) it was 6.21%; in assay [1] (setting [4]), -29.2%.
